Screening results deposited in PubChem by National Center for Advancing Translational Sciences (NCATS).
USP2a block = blocks human ubiquitin-specific protease USP2a; O75604; USP2 core, Ub-CHOP2 coupled fluorogenic reporter, 485/531; Potency, µM (top dose mostly 38.3 µM), inactives show at the top dose activity change, negative = inhibition, usual class: inhibitors; 0.01% of 330,000 active; AID 463254;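 also: plate controls were DMSO wells for no effect and full inhibition by NEM control for full effect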
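USP2 core (10nM final) preincubated 30min RT with compound in 20mM Tris-HCl pH 8.0, 2mM CaCl2, 2mM beta-mercaptoethanol, 0.05% CHAPS; 25nM Ub-CHOP2 plus 25nM reporter substrate added, fluorescence (Ex485/Em531) read after 60min.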
EPAC2 agonist = activates human EPAC2 exchange factor; EPAC2 activation, biochemical qHTS; response scale: 100% = 6.5 mM cAMP response; Potency, µM (series often up to 154 µM), for inactives: at the top dose activation, actives largely listed as activators; 0.079% of 360,000 active; AID 720711; also: nearly all actives have a fitted effect of over 50% in size
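Compounds were added across a concentration range to EPAC2 (100 nM), RAP1B-BODIPY-GDP (250 nM) and GDP (50 uM). After 5 min at room temperature, fluorescence was recorded at 5-min intervals for 30 min.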
USP1 inh = inhibitors of human USP1/UAF1 deubiquitinase; O94782; recombinant USP1/UAF1, Ub-Rhodamine cleavage fluorescence; Potency, µM (series often up to 57.1 µM), for the others: at the highest dose activity change, negative = inhibition, usual class: inhibitors; 0.23% of 390,000 active; AID 743255; also: % is scaled to controls: 0 for no effect and ±100 for the full control effect; nearly all actives have a fitted effect of over 60% in size
Target sequence (O94782 whole entry, looked up): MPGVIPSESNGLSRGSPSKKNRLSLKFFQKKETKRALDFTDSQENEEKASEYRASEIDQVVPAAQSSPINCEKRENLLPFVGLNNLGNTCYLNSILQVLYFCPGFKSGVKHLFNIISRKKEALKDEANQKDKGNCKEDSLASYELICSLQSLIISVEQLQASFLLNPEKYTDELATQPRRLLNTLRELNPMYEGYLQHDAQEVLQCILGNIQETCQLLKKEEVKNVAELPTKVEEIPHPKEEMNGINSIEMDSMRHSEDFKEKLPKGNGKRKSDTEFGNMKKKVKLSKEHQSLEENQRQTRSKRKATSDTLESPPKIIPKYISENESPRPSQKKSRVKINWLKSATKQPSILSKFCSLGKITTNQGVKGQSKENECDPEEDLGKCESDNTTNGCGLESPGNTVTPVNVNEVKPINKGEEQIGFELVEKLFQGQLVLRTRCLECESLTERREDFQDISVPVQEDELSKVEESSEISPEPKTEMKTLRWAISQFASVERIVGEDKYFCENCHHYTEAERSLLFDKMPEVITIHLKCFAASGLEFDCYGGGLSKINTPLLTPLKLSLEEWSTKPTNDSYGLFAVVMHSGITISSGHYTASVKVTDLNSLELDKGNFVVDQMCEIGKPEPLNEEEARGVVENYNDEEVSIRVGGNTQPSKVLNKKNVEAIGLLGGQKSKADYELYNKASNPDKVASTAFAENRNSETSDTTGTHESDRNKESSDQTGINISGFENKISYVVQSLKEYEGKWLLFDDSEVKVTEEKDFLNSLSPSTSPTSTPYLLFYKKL
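1 nM enzyme complex + cpd, 15 min RT; start with Ub-Rho 150nM final; kinetic fluorescence ex 480/em 540, 6 reads q60 s. Buffer 50mM HEPES pH 7.8, 0.5mM EDTA, 0.1 mg/ml BSA, 1mM TCEP, 0.01% Tween-20.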
EPAC2 antagonist = antagonists of human EPAC2. Q8WZA2. EPAC2 GEF exchange of Rap1B-BODIPY-GDP, fluorescence. Potency, µM (highest dose often 114 µM), for inactives: at the highest dose activity, negative = inhibition, actives largely listed as inhibitors. 0.18% of 360,000 active. AID 720708; also: % is scaled to controls: 0 for no effect and ±100 for the full control effect; nearly all actives have a fitted effect of over 45% in size
EPAC1 agonist = agonists of human EPAC1; O95398; EPAC1 agonist qHTS, biochemical assay; response scale: 100% = response to 6.5 mM cAMP; Potency, µM (doses to about 154 µM), without a hit: top-dose activation, actives largely listed as activators; 0.073% of 360,000 active; AID 720707; also: nearly all actives have a fitted effect of over 60% in size
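Compounds were pinned as a concentration titration into mixtures of EPAC1 (100 nM), BODIPY-GDP-loaded Rap1B (250 nM) and GDP (50 uM). After 5 min at room temperature, fluorescence was followed for 30 min; activity was scaled to 6.5 mM cAMP.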
EPAC1 antag = antagonists of human EPAC1; 0.14% of 360,000 active; Potency, µM (highest dose often 115 µM), without a hit: at the top dose activity change, negative = inhibition, hits mostly inhibitors; EPAC1 GEF assay, Rap1b-BODIPY-GDP exchange fluorescence; O95398;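 also: plate controls were vehicle for no effect and positive control for full effect; nearly all actives have a fitted effect of over 50% in size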
* hit, by the source's call; ? = inconclusive; . = not tested or not shown; [ ] = remark or other dose. Rows were chosen to be rich in hits. Some 0.44% of all compounds tested hit in one or more screens of this group. Calls follow the shape of the dose curve; as a rule, active = well fitted curve in the direction sought with a large enough effect; inconclusive = small, poorly fitted or top-dose-only effect, or another doubt; inactive = no such curve, though single readings can be large; an effect the other way counts as inactive or inconclusive. Potency is read from the fitted curve at half-maximal effect.

SMILES | USP2a block | EPAC2 agonist | USP1 inh | EPAC2 antagonist | EPAC1 agonist | EPAC1 antag
Cc1c(NC(=O)C(C)(C)Oc2ccc(Cl)cc2)cccc1-c1nc2ncccc2o1 | . | . | -17% | . | . | .
COc1cccc(S(=O)(=O)N(C)C[C@H]2Oc3cc(Br)ccc3S(=O)(=O)N([C@@H](C)CO)C[C@H]2C)c1 | . | 3% | 18µM* | ? | 8% | -15%
O=[N+]([O-])c1ccc(C=NNc2ccc(S(=O)(=O)O)cc2)cc1 | . | -1% | -11% | 20µM* | -4% | -13%
CCCSCCCNC(=O)c1ccc2nc(Cc3ccccc3)oc2c1 | . | . | -23% | . | . | .
N#Cc1c(-c2cccs2)nc(SCc2ccc(Cl)cc2)[nH]c1=O | ? | -9% | ? | 50µM* | -3% | 89µM*
CCOc1cc(/C=N/NC(=O)c2ccc3c(c2)OCCO3)cc(Br)c1O | 0% | 9% | -21% | 12% | -5% | 71µM*
CC1(C)c2ccccc2N(CC(N)=O)C12C=Cc1ccccc1O2 (stereo not given) | 0% | -1% | -7% | 18µM* | -8% | -18%
COc1ccc(-c2csc3nc(-c4cccnc4)nc(N4CCC(C(N)=O)CC4)c23)cc1OC | 0% | 8% | -11% | 8% | -2% | -28%
Cc1c(-c2ccccc2)c(=O)oc2c(CN3CCCC3)c(O)ccc12 | . | . | -24% | . | . | .
O=C(COC(=O)c1c2c(nc3ccccc13)/C(=C\c1ccco1)CC2)NC1CCCC1 | . | -1% | -10% | 0% | 6% | ?
C=CCN1C(=O)/C(=C/c2ccc(OC(C)=O)c(OCC)c2[N+](=O)[O-])SC1=S | -14% | 13% | 14µM* | -29% | 0% | 71µM*
CC(C)N1CCc2c(sc(NC(=O)c3ccc(S(=O)(=O)N4CCOCC4)cc3)c2C#N)C1 | 3% | 100µM* | ? | 20% | -4% | -9%
Cc1ccc(Cl)cc1NC(=O)CCCn1c(=O)c2cccn2c2ccccc21 | . | . | -30% | . | . | .
O=C1S/C(=C\c2ccc(N3CCOCC3)o2)C(=O)N1Cc1c(F)cccc1Cl | 4% | 14% | 4µM* | 16% | 1% | 16%
O=C1C(=O)c2ccccc2C([O-])=C1[n+]1ccccc1 | 0% | 8% | ? | 1% | 6% | -4%
COc1ccc(-n2c(=O)c3c(c4cc(OC)ccc4n3C)n(Cc3ccc(F)cc3Cl)c2=O)cc1 | . | . | -8% | . | . | .
N#C/C(=C\c1cc(Br)c(O)c(Br)c1)c1nc2ccccc2c(=O)[nH]1 | . | . | 28µM* | . | . | .
O=Nc1c(O)ccc2cc(S(=O)(=O)O)ccc12 | . | -3% | ? | 2% | 4% | -10%
O=C1NC(=S)SC1=Cc1cc(Br)ccc1O | . | 10% | -18% | 79µM* | -12% | 56µM*
CCCSc1nnc(NC(=O)c2cc(=O)c3ccccc3o2)s1 | . | . | -24% | . | . | .
COc1ccc(C(C[N+](=O)[O-])c2c(C)[nH]n(-c3ccccc3)c2=O)cc1 (stereo not given) | 1% | -1% | ? | 7% | 19% | -5%
NC(=O)C1CCN(C2=C(NS(=O)(=O)c3ccccc3)C(=O)c3ccccc3C2=O)CC1 | -1% | 11% | -17% | -12% | 4% | -11%
Cc1ccc(CSC2=NCCN2S(=O)(=O)c2ccccc2)cc1 | 8% | 7% | -23% | -17% | 9% | 2%
Cc1ccc(S(=O)(=O)N2[C@@H](c3ccc(Cl)cc3)C(C(=O)O)=CC[C@H]2c2ccc(Cl)c(Cl)c2)cc1 | 0% | -2% | -30% | ? | 1% | ?
Cc1cc(C)cc(NC(=O)N2CCC(C(N)=O)(N3CCCCC3)CC2)c1 | . | . | 4% | . | . | .
SMILES | USP2a block | EPAC2 agonist | USP1 inh | EPAC2 antagonist | EPAC1 agonist | EPAC1 antag
CCCCC(=O)N(C)c1c(CC)nc2c(OCc3ccc(C#N)cc3)cccn12 | . | 0% | . | ? | 1% | 1%
C/C(=N\NC(=O)c1cc2ccccc2cc1O)c1cc2ccccc2o1 | 5% | -7% | ? | 6% | 5% | 50µM*
CCOC(=O)c1c(CSc2ccccc2)n(C)c2cc(Br)c(OCC(O)CNC(CO)(CO)CO)cc12 (stereo not given) | -1% | ? | ? | 40µM* | 7% | -11%
COc1ccc(-c2csc3nc(C)nc(N4CCCCC4)c23)cc1OC | -4% | 8% | -14% | 28µM* | -1% | -4%
Cc1c(F)cccc1NC(=O)C1CCCN1S(=O)(=O)c1ccc(F)cc1 (stereo not given) | . | . | -21% | . | . | .
CCCCC(=O)N(C)c1c(CC)nc2c(OCc3ccc(C(F)(F)F)cc3)cccn12 | . | 0% | . | 20µM* | -15% | -23%
CCOC(=O)c1nn(-c2ccccc2)c(=O)c2c(N)scc12 | 4% | -1% | 18µM* | -7% | 1% | 0%
O=C(COC(=O)/C=C/c1cccs1)Nc1ccc(F)cc1 | 0% | 0% | -23% | 12% | -5% | -1%
O=C(O)c1cccc(NC2=C(N3CCOCC3)C(=O)c3ccccc3C2=O)c1 | 3% | -1% | 32µM* | -6% | 1% | -15%
Cn1c(=O)c2c(nc(Oc3ccccc3Cl)n2C)n(C)c1=O | 3% | 7% | -11% | -11% | -14% | -18%
O=C1NC(=S)SC1=Cc1ccc(Cl)cc1 | . | 0% | -14% | 50µM* | -8% | ?
COc1ccc(CNC(=O)c2ccc(Cn3c(=O)c4cccn4c4cccnc43)cc2)c(OC)c1 | . | . | -27% | . | . | .
CCOC(=O)C1CCCN(S(=O)(=O)c2ccc(N3CCCCS3(=O)=O)cc2)C1 (stereo not given) | . | . | 7% | . | . | .
COc1cc2c(=O)n(Cc3ccccc3)c(=O)n(CC(=O)Nc3cc(C(F)(F)F)ccc3Cl)c2cc1OC | . | . | -21% | . | . | .
Cc1ccc2c(=O)cc(C(=O)Nc3ccc(S(=O)(=O)Nc4onc(C)c4C)cc3)oc2c1C | . | . | -15% | . | . | .
